Data from PubChem BioAssay AID1347423 (Functional Genomics Laboratory (NCATS/FGL), 2020).
In all, about 52,000 sequences went through this assay and about 210 (0.4%) were called active. Many of the other results were omitted from the sample, so actives are more common in it than they were. Unmarked numbers belong to inactive results.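 Rule for the calls: active = gene whose silencing raises cell survival under the drug, median off-target-corrected z-score across its silencing RNAs 2 or more; inactive = the rest.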

Assay: Resistance to Poly (ADP-Ribose) Polymerase inhibitor: Gene Identification via Genome-wide siRNA Screen
Settings: mouse BRCA2 R2336H ES cells, olaparib, CellTiter-Glo viability; active compounds read high
How it was run: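 Genome-wide siRNA screen (3 siRNAs/gene, 20 nM) in mouse ES cells carrying hypomorphic BRCA2 R2336H; olaparib 500 nM added 48 h post-transfection, CellTiter-Glo viability 72 h later. Normalized to plate-median negative control; MAD z-scores, gene median, seed-adjusted.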

Sequence	z-score
GGAAGAUUUUUCAAAGGAUTT against Itgb6	2.51 (active)
CCACUUUUUUAGAUCCCUGTT against AA960436	-0.149
CCAAGGGAAGAUUCAAAUUTT against D930031B21Rik	-1.19
GGUUCACCUGUCAAGUGGATT against Hfe	0.781
GGACCAGGUAUUCAUGAUCTT against Sema3c	1.79
CCAGUCCUACUUAGCAAAGTT against BC046404	1.34
GGAGCUCAACAAGUUGCUUTT against Hist1h2aa	-0.0931
GCAACUAGCCUGUUCUAUCTT against AI325941	1.68
GAUCACAGUCACGAUAUAATT against Prss19	-1.28
GGCUAAUGUAUCGUCUGAGTT against Asb16	0.422 (active)
GACUCCCACUUACACUCUCTT against Olfr1312	-1.08
CGAUUAUGACCGAUAUAGATT against Fusip1	0.823
GGUUUUUUACACAACAUGCTT against 1110067D22Rik	0.0564
GCAUCGUUACAGGACUUUATT against Enpp1	-0.601
GACAAAUAGUGCAGGAGGATT against 2310069N01Rik	0.444
CCUAUUUUUUCUCCACUGATT against Sntg1	-0.718
GGCACAGGGACCAUUGUUGTT against Hsd17b1	2.34 (active)
CUAGUAGGGUCAGAAUUUUTT against Olfr329	2.11
CCGACAAAUAAAGGCUUUATT against Ddx52	-0.0103
GGGCGACACAAGGUUUUUGTT against Kif3a	1.13 (active)
GGAACAUGAAGCCUUUUACTT against Asb16	3.12 (active)
CCUAUAUGCGCUAUUUGAATT against 4732465J09Rik	0.557
CCUAUCUUUACCACAUAGATT against 9030624J02Rik	-0.939
GCAUGCAUGAUGGAUCUUCTT against Gabrb1	-2
GCCAGAAUGGACUUGAGAATT against V1re6	-0.0714
GAUUCCACGCCAAUUCAUCTT against Ccl3	-1.53

Sequence	z-score
CCAUAGCACUAAAUCAGAUTT against 4933421G18Rik	0.387
GGAAACCAGACUUUCCCUATT against V1ra5	-0.806
GGGAGCUCUAAAAAAAGUGTT against Olfr390	0.0742
GGUGUGGGUGGGAAAAGAATT against 2610027C15Rik	-1.77
GGAGAGCUGGAACAAUAGCTT against Bcl2l2	2.66 (active)
GGAGGAGGAGGACUUUGAUTT against 5830417I10Rik	-1.23
GGUGCAGUUUAAGAGAGAATT against C630016B22Rik	0.153
GCAGCUGGCUGCUUUCACATT against AV028368	-0.955
GGCACUCAGUAACUGCAUGTT against Gababrbp	-0.611
GGGAAGUCACUUUUGUUCCTT against Top2a	-1.25
GGCCCACCUAUUUCAUCUCTT against Actl7b	0.808
GCUCAUUCUUACCAAUCUCTT against 2210413P10Rik	-0.897
CGAACAGUCUGUAUGGCGATT against Jak1	3.46 (active)
GGGUUAUGUCUGUGGAGCUTT against Bcl2l2	1.54 (active)
CGCUGAAAUAAAGACCAGATT against 2400010G15Rik	1.99 (active)
GGACUCUUUUCUACGUGGATT against Klhl1	3.47 (active)
GCCUCAGAAAAACAUCUAUTT against BC008103	2.16
GGACACAAAUGACAUCAACTT against Ptpns1	-0.156
GGAGAAGAUCGGAUGGCGATT against Itgb5	-0.391
GGUGAUGUCUCGGUACCCATT against Mvk	-0.664
CGCAGACAGUUUGAGGCUGTT against 1700034P14Rik	-0.696
GGCGAAUUAUUGAAAACGUTT against Actr8	3.41 (active)
GGCAAAGUGAUAUUUUCAATT against Slc6a12	1.85 (active)
CGAAGGGACCGAAGAAUCCTT against 5730538E15Rik	-0.602
GCCUGUUCCGCCAUUCAUGTT against Fliih	-1.13
GGGAUUUUCUGUGUAUCUUTT against D5Ertd33e	-0.0623

Sequence	z-score
GGAUGGUGACAUGAAAAUCTT against Ifng	-0.37
CGCAGAAGCUAAUAAACAGTT against Psmb6	-1.52
GGACAUAAAAGACUUAAAGTT against Actr8	3.83 (active)
GGACAUUCGUGGUUCCAUCTT against 4833412N02Rik	0.546
GCCUACAGAGUCUUAGUUATT against 2400003B06Rik	0.0277
GGUGGUUACAACCGAAGCATT against Fus	2.95 (active)
CCGUCACUAUACCCAAGUUTT against Olfr802	-3.11
CGUACUCUAUGAGGUGCCATT against Rab6ip1	0.703
GGCUUAUGUCCCAAAGCUATT against Nexn	1.35
GGCAUCACUGAUGAAUGAATT against Pacsin2	-0.947 (active)
CGAAAGUUACUCAUAGAGATT against Itga6	0.364 (active)
CAAUAACAGCGAAACAUCCTT against Scn4b	2.18
GGUCAAUUAUGAAGAGUUUTT against Calm3	1.59
CCUCUCCUACACUUCAAAATT against Cmya4	0.746
GCUCGUCUAUGCUAUUUCUTT against Fath	0.81 (active)
CCCUCAACUUUCAGAUCAGTT against Ard1	0.611
CCCACAGGGAUUUAUUUAUTT against Slc37a1	1.36 (active)
GCCUAGACCAGAGAAAGGUTT against AW555464	0.139
GCUGAAAUACCACUCUCCGTT against Chl1	-1.28 (active)
GGCAAUUGUUUUUAGAGAGTT against 2610510J17Rik	0.946
GGUACUAAACACCAACUCCTT against B230315M08Rik	1.28 (active)
CAAAUUAUGAGUGAGAACCTT against Olfr340	-1.17
CGUGUGAGGUUUGUGAAAGTT against Gzmf	-2.41
GGUCAAAAGAAACAGGUGUTT against 2310047I15Rik	0.438
GGAGUGUGAUCAAGUUCAUTT against Eya4	0.648
GGACCAGAAAAUUCACUUUTT against Gdap2	-1.39

Sequence	z-score
GCCAACUCAGUUUUGAAUGTT against 4930404J24Rik	-0.142
GCUUGUGAUCGACUCUGCATT against Centb5	0.0161
CCUUGUACACGGAUUGAAUTT against Itga6	2.44 (active)
CCGUCUAUACAUCUUUCCATT against D630005B22Rik	-1.51
GGUCUUAGAAGAUUUUUCUTT against Adam21	2.43 (active)
GGAUGAUACUUCAUUACACTT against Ankrd12	-0.613
GGACAAGCUCCAAAACAACTT against Sfrs4	-1.45
GGAAAGUGGUUUUGUCCACTT against Ing5	1.74
GUCUGUAUUCCUAGAUUCCTT against Olfr794	0.287
GGAGGUGUUGAACAAGUGCTT against 1700008P20Rik	-1.32
GGAGGAGAGGUACAAACGGTT against Cxxc1	-1.2
GGAUAAACUUCCAUCUUUCTT against Car14	1.27
GACAGGAAGUUGAUGAAUUTT against Raet1a	-0.444
GCAUUCAUGAAAGUGUUAGTT against Olfr164	1.23
GGACCCAUGAGGUUAACUUTT against D15Ertd781e	-1.18
GGAAUGUCCACAUUUUGUATT against Tigd5	0.00592
GCCAGGAUAUGGAUAUGCATT against 1520401A03Rik	1.47
GGUUUUGGCUCGAAGGAAATT against Tead2	-1
GGAGCAGUAUAUCCUACAUTT against Olfr510	0.104 (active)
GGCUAUGCAGCAUAUUAUATT against Ndufa1	-0.819
GCGAGUCGCUCAUAGUGAATT against AW822216	0.476
GGGAGAAGAAGAUACACCATT against Usp47	2.16 (active)
CCUUCAAUUUCAGUUCAGATT against Olfr1388	0.422
GGAAAGAAUAUGAGAAUGCTT against Reck	2.07
GCGUAUCCCAGAUAUCCGATT against BC064033	0.0741
GGAUGAGCUCAAGAAGUCCTT against Snrpa	-1.3
